Data as given in PubChem BioAssay (NCI).
Values joined by “and” are separate entries in the source; they are usually repeats but may differ in a detail not shown here. Equal entries are not always repeated. The panel holds about 83,000 compounds, 20% with a hit somewhere; the sample as a whole holds those more often.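 In brief: 96-well plates, 48 h treatment, single concentration, percent growth endpoint.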 Active and inactive are the calls of the source. The calls were made as follows: active = growth percent below 10; inactive = the rest.

What was measured:
Experiment in all cases: NCI-60 one-dose screen, 48 h (100 = growth as untreated, 0 = no growth, -100 = all killed)
[1] = tested on: HCT-15 colon; conditions: 10 µM unless noted
[2] = tested on: HT29 colon; conditions: 10 µM unless noted
[3] = tested on: SNB-75 CNS; conditions: 10 µM unless noted
[4] = tested on: SNB-19 CNS; conditions: 10 µM unless noted
[5] = tested on: U251 CNS; conditions: 10 µM unless noted
[6] = tested on: PC-3 prostate; conditions: 10 µM unless noted
[7] = tested on: SK-MEL-5 melanoma; conditions: 10 µM unless noted
[8] = tested on: UACC-62 melanoma
[9] = tested on: LOX IMVI melanoma; conditions: 10 µM unless noted
[10] = tested on: SK-MEL-28 melanoma; conditions: 10 µM unless noted
[11] = tested on: SK-MEL-2 melanoma; conditions: 10 µM unless noted
[12] = tested on: EKVX NSCLC; conditions: 10 µM unless noted
[13] = tested on: SN12C renal; conditions: 10 µM unless noted
[14] = tested on: UO-31 renal; conditions: 10 µM unless noted
[15] = tested on: TK-10 renal; conditions: 10 µM unless noted
[16] = tested on: ACHN renal; conditions: 10 µM unless noted
[17] = tested on: CAKI-1 renal; conditions: 10 µM unless noted
[18] = tested on: A498 renal; conditions: 10 µM unless noted
[19] = tested on: CCRF-CEM leukemia; conditions: 10 µM unless noted
[20] = tested on: MOLT-4 leukemia; conditions: 10 µM unless noted

Measured: growth

O=C1NN(C(=O)c2ccccc2)C(c2ccc(Cl)c(Cl)c2)=C/C1=C\c1ccccc1[N+](=O)[O-]
inactive: [3] 25.1% [6.75 µM] | [4] 24.3% [6.75 µM] | [5] 14.7% [6.75 µM] | [10] 27.8% [6.75 µM] | [11] 10.9% [6.75 µM] | [12] 32% [6.75 µM] | [13] 30.7% [6.75 µM] | [15] 42.1% [6.75 µM] | [16] 24% [6.75 µM] | [17] 24.1% [6.75 µM]
active: [1] -28.1% [6.75 µM] | [2] 4.99% [6.75 µM] | [6] 9.01% [6.75 µM] | [7] -65.4% [6.75 µM] | [8]; 10 µM unless noted -69% [6.75 µM] | [9] -45.5% [6.75 µM] | [14] -3.12% [6.75 µM] | [18] -10.9% [6.75 µM]

Cc1cc(O)c2cc3c(O)c(O)ccc3cc2c1
active: [8]; 100 µM -27.7% and -63.9%
inactive: [1] 113% | [2] 125% | [3] 127% | [4] 108% | [5] 108% | [6] 97.1% | [7] 94.8% | [8]; 10 µM 114% | [9] 112% | [11] 124% | [12] 106% | [13] 112% | [14] 102% | [16] 106% | [17] 105% | [18] 103% | [19] 118% | [20] 105%

CSC1=N/C(=C\c2cccc(OCc3ccc(Cl)cc3)c2)C(=O)N1
inactive: [1] 81.4% | [2] 76.7% | [3] 82.5% | [4] 90.4% | [5] 84.5% | [6] 76% | [7] 77.7% | [8]; 10 µM unless noted 70.4% | [9] 84.2% | [10] 100% | [11] 87.9% | [12] 75.5% | [13] 80.9% | [14] 67.2% | [15] 78.9% | [16] 87.1% | [17] 80.6% | [18] 62.1% | [19] 98.3% | [20] 90.5%

Clc1cc2nc(-c3ccccc3)c(-c3ccccc3)nc2cc1Cl
inactive: [1] 88.7% | [2] 88.5% | [3] 87.9% | [4] 102% | [5] 95.7% | [6] 77.3% | [7] 89.4% | [8]; 10 µM unless noted 84.7% | [9] 86.2% | [10] 101% | [11] 87.9% | [12] 82.6% | [13] 90.4% | [14] 55.7% | [15] 123% | [16] 93.7% | [17] 89.4% | [18] 82% | [19] 88.2%

Cc1ccsc1C(=O)CC(=O)C(F)(F)C(F)(F)C(F)(F)F
inactive: [1] 111% | [2] 111% | [3] 92.3% | [4] 111% | [5] 103% | [6] 91.2% | [7] 109% | [8]; 10 µM unless noted 96.7% | [9] 97.8% | [10] 103% | [11] 115% | [12] 93% | [13] 96.7% | [14] 86.5% | [15] 126% | [16] 102% | [17] 92% | [18] 116% | [19] 95.7%

COc1cc(CN2CCC(N3CCCC3=O)c3ccccc32)cc(OC)c1OC (stereo unspecified)
inactive: [1] 108% | [2] 80.5% | [3] 84.1% | [4] 83.6% | [5] 85.5% | [6] 66% | [7] 40.5% | [8]; 10 µM unless noted 64.4% | [9] 76.3% | [10] 98.2% | [11] 89.8% | [12] 66.1% | [13] 79.7% | [14] 56% | [15] 86.3% | [16] 91.3% | [17] 70.7% | [18] 63.6%

O=C(c1ccc(OCCN2CCCCC2)cc1)c1c(-c2ccc(O)cc2)sc2cc(O)ccc12
inactive: [1] 91.7% | [2] 114% | [3] 53.5% | [4] 86.7% | [5] 64.9% | [6] 81.8% | [7] 71.5% | [8]; 10 µM unless noted 92.1% | [9] 78.4% | [10] 88.3% | [11] 102% | [12] 83.3% | [13] 80.4% | [14] 67.1% | [15] 129% | [16] 91.5% | [17] 76% | [18] 90.9% | [19] 59.7%

CS(=O)(=O)c1ccc(C(=O)N/N=C/c2cccc3ccccc23)cc1
inactive: [1] 49.8% | [2] 49.5% | [3] 89.7% | [4] 79.8% | [5] 76.3% | [6] 78.8% | [7] 67.2% | [8]; 10 µM unless noted 61.6% | [9] 72.4% | [10] 89.4% | [11] 47.7% | [12] 87.4% | [13] 87.4% | [14] 78.5% | [15] 85.1% | [16] 98.5% | [17] 67.2% | [18] 69.1% | [19] 77.6%
